Three molecules from PubChem BioAssay can be followed below.

The nature of experiment [1]: P. berghei load reduction in hepatocytes – cell-based, HepG2, luciferase luminescence, HepG2 viability, primary screen (AID 624349; in the data active means parasite load remaining mostly below about 12%, no sharp cut-off; inactive means mostly above about 10%;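 further: 100% = mean of DMSO negative control wells on the same plate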). The note with it: P. berghei liver stage in HepG2, luciferase luminescence, concentration not given here; parasite load remaining: stronger effect = lower value; viability: measured here: HepG2 viability without parasites.
The nature of experiment [2]: signal quenchers or enhancers, Cy5 substrate/SSB – biochemical, NIH Clinical Collection, E. coli SSB, artefact control for HCV NS3 helicase inhibitor project (AID 743268). The note with it: Cy5-oligo bound E. coli SSB, fluorescence interference.
Experiment [3] has as its system Hepatitis C virus NS3 helicase. The experiment can be described thus: blockers of NS3h binding to DNA – biochemical, fluorescence polarization, NIH Clinical Collection, primary screen (AID 743270). The note with it: NS3 helicase binding to Cy5-dT15 DNA, stronger effect = higher value, concentration not given here. (In fluorescence polarisation assays a small probe gives low polarisation when free and higher when bound to something large.)

The target in experiment [4] is Single-stranded DNA-binding protein (Escherichia coli (strain K12)) (UniProt P0AGE0). Briefly: SSB-ssDNA binding inhibitors – biochemical, fluorescence polarization, NIH Clinical Collection, counter-screen for HCV NS3 helicase inhibitor project (AID 743271; in the data active means inhibition above about 28%). The conditions noted are these: E. coli SSB-DNA binding, stronger effect = higher value, concentration not given here.
Experiment [5] can be described thus: compounds distorting NS3 helicase fluorescence signal – biochemical, NIH Clinical Collection, artefact control for HCV NS3 helicase inhibitor project (AID 743272).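 Further: HCV NS3 helicase with a Cy5 labelled single stranded DNA probe.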 The note with it: fluorescence interference counterscreen, HCV NS3 helicase assay; stronger effect = lower value. In general terms: The purpose of a counterscreen is to sort out artefacts and off-target activity.

Experiment [6] can be described thus: Wnt pathway potentiators raising nuclear beta-catenin – imaging, WNT3A-conditioned medium, mouse C2C12, NPC library, primary screen (AID 1117326; in the data active means nuclear beta-catenin stimulation mostly above about 4.2%, no sharp cut-off; inactive means mostly below about 10%). The note with it: stronger effect = higher value.
Experiment [7] is described as follows: stimulators of insulin release from INS-1E, primary screen, cell-based, 5 mM glucose, NPC library (AID 1117329;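 active means compound raises insulin release from rat beta cells at 5 mM glucose, no numeric limit stated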). The note with it: rat INS-1E insulin secretion, at 10 µM, stronger effect = higher value.
A short description of experiment [8]: growth inhibition of GSK3B-pretreated HCT116 cells – cell-based, CellTiter-Glo, 0.2 to 20 µM (AID 1117336;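 active means compounds lowering colon cancer cell viability after pretreatment blocking the GSK3B kinase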). The conditions noted are these: HCT116 viability after GSK3B inhibitor, at 20 µM, stronger effect = higher value. In general terms: In ATP-based viability assays light output follows the ATP content of the culture.
The nature of experiment [9]: inhibition of endothelial tube formation, primary screen, imaging, VEGF stimulated, CD31 staining, tube area, NPC library (AID 1117340;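 active means compound that reduces growth-factor-driven endothelial tube area in a mixed cell culture, no cutoff stated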). The conditions noted are these: VEGF-stimulated ADSC/ECFC co-culture, at 10 µM, stronger effect = higher value.
A short description of experiment [10]: GLP1 release stimulators, primary, NCI-H716, NPC library (AID 1117341;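 active means compound raises GLP1 secretion from the human gut endocrine cells, with no numeric limit stated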). The note with it: NCI-H716 cells, at 10 µM, stronger effect = higher value.
Experiment [11] in a line: HCT116 colon cancer cell growth inhibition, primary screen, CellTiter-Glo luminescence, NPC library (AID 1117342;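 active means compounds that lower survival of HCT116 colon cancer cells in the luminescence readout, no numeric limit stated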). The note with it: at 20 µM (top of the series).
Experiment [12] in a line: reduced SW480 viability measured with CellTiter-Glo, NPC library, primary (AID 1117343;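 active means compounds that lower viability of the colon cancer cells in the luminescence readout, with no numeric limit stated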). The conditions noted are these: CellTiter-Glo luminescence; at 20 µM (top of the series).
Experiment [13] in a line: NPC library primary testing for decreased DLD-1 cell viability via CellTiter-Glo (AID 1117346;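 active means compounds that lower survival of DLD-1 colon cancer cells in the luminescence readout, no cutoff given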). The conditions noted are these: DLD-1 viability, CellTiter-Glo luminescence; at 20 µM (top of the series).
Experiment [14] deals with 6-phosphogluconate dehydrogenase, decarboxylating (Homo sapiens) (UniProt P52209). Briefly: inhibition of human phosphogluconate dehydrogenase – biochemical, recombinant enzyme, NADPH absorbance, primary screen (AID 1159550;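 active means at least 20% inhibition of 6-phosphogluconate dehydrogenase activity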). The conditions noted are these: recombinant 6PGD, NADPH absorbance 341 nm; at 10 µM; stronger effect = higher value.
Sequence of 6-phosphogluconate dehydrogenase, decarboxylating (Homo sapiens) (P52209 whole entry, looked up): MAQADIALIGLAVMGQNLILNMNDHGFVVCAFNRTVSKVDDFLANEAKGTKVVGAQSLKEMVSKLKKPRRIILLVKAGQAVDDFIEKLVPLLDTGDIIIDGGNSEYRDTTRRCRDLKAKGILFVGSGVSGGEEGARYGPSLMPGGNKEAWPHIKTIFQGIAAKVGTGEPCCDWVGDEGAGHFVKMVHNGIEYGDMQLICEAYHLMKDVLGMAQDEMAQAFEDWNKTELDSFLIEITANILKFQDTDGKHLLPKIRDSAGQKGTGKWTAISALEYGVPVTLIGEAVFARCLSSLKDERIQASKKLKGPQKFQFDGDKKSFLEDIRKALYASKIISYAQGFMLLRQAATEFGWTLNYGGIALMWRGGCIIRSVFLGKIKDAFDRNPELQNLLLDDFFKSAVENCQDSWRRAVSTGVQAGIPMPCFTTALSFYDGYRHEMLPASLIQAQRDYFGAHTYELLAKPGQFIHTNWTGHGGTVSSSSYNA
The nature of experiment [15]: EMT-state selective cytotoxicity in co-culture – imaging, PC-3E GFP, TEM4-18 mCherry, primary screen (AID 1345086;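 active means compounds killing one labelled cell type while sparing the other, by normalised counts and ratio limits, not self-fluorescent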;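 on all read-outs here: cells exposed to compound for 72 h before imaging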;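 on red/green cell ratio (normalised): normalised mesenchymal count divided by normalised epithelial count so high means epithelial killing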). The conditions noted are these: PC-3E GFP / TEM4-18 mCherry co-culture, imaging cell counts, at 1 µM; for red/green cell ratio (normalised): actives lie on both sides, counts scaled to control wells, 1 = unselective.
Experiment [16] is described as follows: MELAS cybrid and Rieske KO viability enhancers – cell-based, MELAS cybrids, Rieske KO mouse fibroblasts, CellTiter-Glo, primary screen (AID 1508586;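 active means mean z-score across replicates of 1.96 or higher in either the MELAS or the Rieske mutant cell line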;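 further: z relative to plate mean and SD of compound and empty wells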). The note with it: low glucose.
The target of experiment [17] is NAD(+) hydrolase SARM1 (Homo sapiens) (UniProt Q6SZW1). The experiment can be described thus: blocking NAD cleavage by SARM1 SAM-TIR – cell lysate, NAD-Glo luminescence (AID 1508614;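 active means compound whose remaining NAD level is above about 45 nM, limit read from the data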). The note with it: SAM-TIR HEK293T lysate NADase, at 1 µM, stronger effect = higher value.
Sequence of NAD(+) hydrolase SARM1 (Homo sapiens) (Q6SZW1 whole entry, looked up, the tested form may be a part): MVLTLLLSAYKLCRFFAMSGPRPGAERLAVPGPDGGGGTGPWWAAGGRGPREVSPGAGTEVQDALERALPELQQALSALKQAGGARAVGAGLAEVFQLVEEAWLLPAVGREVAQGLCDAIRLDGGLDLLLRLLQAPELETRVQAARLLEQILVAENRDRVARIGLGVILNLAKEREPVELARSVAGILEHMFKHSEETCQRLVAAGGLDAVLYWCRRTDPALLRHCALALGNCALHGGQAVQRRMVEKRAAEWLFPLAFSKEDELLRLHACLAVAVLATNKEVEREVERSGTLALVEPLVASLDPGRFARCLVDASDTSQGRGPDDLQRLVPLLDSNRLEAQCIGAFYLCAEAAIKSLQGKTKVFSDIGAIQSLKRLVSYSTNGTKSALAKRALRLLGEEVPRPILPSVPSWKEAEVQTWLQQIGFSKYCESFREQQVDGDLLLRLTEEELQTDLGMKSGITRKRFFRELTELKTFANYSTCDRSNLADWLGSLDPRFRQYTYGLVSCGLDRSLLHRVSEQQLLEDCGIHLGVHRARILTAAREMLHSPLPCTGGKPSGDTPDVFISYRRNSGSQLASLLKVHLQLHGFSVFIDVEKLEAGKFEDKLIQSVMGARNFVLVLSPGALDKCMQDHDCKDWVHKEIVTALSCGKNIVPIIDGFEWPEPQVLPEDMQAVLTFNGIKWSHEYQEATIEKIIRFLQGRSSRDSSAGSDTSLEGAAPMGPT
Experiment [18] addresses Mitogen-activated protein kinase 7 (Homo sapiens) (UniProt Q13164). The experiment can be described thus: Gal4-ERK5 driven luciferase induction – cell-based, HTS, primary screen (AID 1508626;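 active means luciferase signal above three times the same-plate solvent-only control wells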;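 further: luciferase driven by Gal4-ERK5 fusion binding five Gal4 sites before minimal TATA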). The note with it: HeLa Gal4-ERK5 transactivation, 18 h, at 5 µM, stronger effect = higher value.
The test system of experiment [19] is F380Y. Briefly: BK channel mutant inhibitors and activators – cell-based, U2OS BacMam, thallium flux, beta subunits, selectivity assay, profiling panel (AID 1259406;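 active means thallium flux through the channel raised or lowered by more than 3 SD from vehicle-only wells, actives on both sides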;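 further: initial slope of Thallos dye fluorescence rise after thallium is added; log ratio against the mean of 0.3% DMSO vehicle wells on the same plate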). The conditions noted are these: U2OS BacMam BK variants, at 30 µM.
A short description of experiment [20]: viability loss with induced miR-34 in A549 – imaging, A549 dox-inducible miR-34, nuclei and caspase counts, primary screen (AID 1347080;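 active means compounds whose cell count with miR-34 switched on is under 0.7 times the count with it off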). The conditions noted are these: A549 miR-34 inducible, Hoechst nuclei count, 48 h.
Setting [21] is: measured here: epithelial PC-3E GFP cell survival.
Where [22] appears, read: measured here: mesenchymal TEM4-18 mCherry cell survival.
Setting [23] is: MELAS cybrid survival, CellTiter-Glo 48 h, stronger effect = higher value.
[24] abbreviates: Rieske KO mouse fibroblast survival, CellTiter-Glo 72 h.

Usually viability stands for the share of living cells, or the viability signal relative to a control. As usually defined, the inhibition is the change of the read-out against control, counted positive when it falls.

Where “and” joins values, the source holds several entries; their conditions need not be identical. Identical values can stand only once. Calls of active or inactive are those of the source. Unless noted, how the calls were made is not given here.

Sequence of Mitogen-activated protein kinase 7 (Homo sapiens) (Q13164 whole entry, looked up, the tested form may be a part): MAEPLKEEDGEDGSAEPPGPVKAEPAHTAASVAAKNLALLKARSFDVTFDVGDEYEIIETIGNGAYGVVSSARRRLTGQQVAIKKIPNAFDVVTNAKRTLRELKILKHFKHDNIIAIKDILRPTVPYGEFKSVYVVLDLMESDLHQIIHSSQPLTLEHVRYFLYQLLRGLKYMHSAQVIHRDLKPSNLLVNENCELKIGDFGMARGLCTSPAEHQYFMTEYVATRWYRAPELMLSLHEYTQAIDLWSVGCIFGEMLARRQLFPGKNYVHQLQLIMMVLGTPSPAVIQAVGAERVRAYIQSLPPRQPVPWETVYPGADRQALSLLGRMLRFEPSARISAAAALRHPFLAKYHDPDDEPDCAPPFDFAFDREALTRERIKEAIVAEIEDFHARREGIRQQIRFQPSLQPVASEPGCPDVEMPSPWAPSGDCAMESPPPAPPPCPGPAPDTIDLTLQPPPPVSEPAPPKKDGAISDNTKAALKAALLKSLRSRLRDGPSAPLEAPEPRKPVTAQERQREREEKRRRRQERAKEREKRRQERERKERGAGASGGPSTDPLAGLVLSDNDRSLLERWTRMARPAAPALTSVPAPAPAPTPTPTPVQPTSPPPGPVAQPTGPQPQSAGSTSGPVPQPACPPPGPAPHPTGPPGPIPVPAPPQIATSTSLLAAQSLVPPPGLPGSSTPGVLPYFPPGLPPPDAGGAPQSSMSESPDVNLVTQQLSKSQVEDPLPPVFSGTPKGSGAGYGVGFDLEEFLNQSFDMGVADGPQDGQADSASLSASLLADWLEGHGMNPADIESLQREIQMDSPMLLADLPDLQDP

Take `COc1ccccc1N1CCN(CCCNc2cc(=O)n(C)c(=O)n2C)CC1`: the parasite load remaining in experiment [1] was 53.4% (inactive) and 119% (inactive) and 80.7% (inactive). Further, in experiment [1], the viability was 95.1% and 83.4% and 78.9%. In addition, the results for the fluorescence ratio in experiment [2] and in experiment [5] were 0.99 (inactive) and 0.96 (inactive), respectively. Also, the inhibition in [3] is -2.77% (inactive); in experiment [4], -1.64% (inactive); in experiment [14], -3.41% (inactive). For the same molecule, the nuclear beta-catenin stimulation in experiment [6] (at 10 µM) is 4.3% (inactive); in [6] (stimulation, at 2 µM), 0.2%. Also, in experiment [7], the insulin secretion stimulation is 1.1% (inactive). Further, the viability decrease in experiment [8] is 1.1% (inactive). Also, in experiment [9], the tube area decrease is 1% (inactive). Also, in [10], the GLP1 secretion stimulation is -0.1% (inactive). For the same molecule, in experiment [11], the inhibition of viability is 10.8% (inactive). Also, the viability decrease (inhibition) in experiment [12] was -11.2% (inactive); in experiment [13], -9.9% (inactive). Further, in experiment [15], the red/green cell ratio (normalised) was 1.12 (inactive). Moreover, the normalised cell number in [15] (setting [21]) was 0.91; in experiment [15] (setting [22]), 1.01. Also, the z-score in experiment [16] (setting [23]) is -0.289 (inactive) and 0.285 (inactive); in experiment [16] (setting [24]) it was 0.041 and 0.0737. Moreover, the remaining NAD in experiment [17] was 10 nM (inactive). For the same molecule, the luciferase signal in experiment [18] is 40 AU (inactive). Moreover, the log fold change Tl+ flux in [19] was -0.0416 (inactive).

In the case of `CCn1cc(C(=O)O)c(=O)c2cc(F)c(N3CCNCC3)cc21`, the nuclear beta-catenin stimulation in [6] (at 10 µM) is 0.1% (inactive); in experiment [6] (stimulation, at 2 µM), -1.2%. In experiment [7], the insulin secretion stimulation was 1.1% (inactive). In addition, the viability decrease in [8] was 13.9% (inactive). Also, the tube area decrease in experiment [9] is -4.6% (inactive). Moreover, the GLP1 secretion stimulation in [10] is 4.3% (inactive). Further, the inhibition of viability in experiment [11] was 4.5% (inactive). Besides, the viability decrease (inhibition) in experiment [12] is -12% (inactive); in experiment [13], -0.1% (inactive). Besides, the inhibition in experiment [14] is -0.111% (inactive). In addition, in [15], the red/green cell ratio (normalised) was 1.22 (inactive) and 1.14 (inactive). The normalised cell number in experiment [15] (setting [21]) was 0.92 and 1.12; in experiment [15] (setting [22]), 1.13 and 1.28. Also, the fold change in [20] (stronger effect = lower value, cell number ratio, induced over uninduced) was 0.843 (inactive) and 0.881 (inactive) and 0.867 (inactive); in [20] (measured here: relative caspase fold change +Dox/-Dox), 1.43 and 1.17. Further, the cell count in [20] (measured here: total cells with miR-34 induction, stronger effect = lower value) was 7840 and 11600 and 9850; in experiment [20] (measured here: total cells without miR-34 induction), 9310 and 13200 and 11400. For the same molecule, the z-score was 1.33 (inactive) and -0.232 (inactive) in experiment [16] (setting [23]); -0.144 and -0.221 in experiment [16] (setting [24]). Also, the remaining NAD in [17] was 10 nM (inactive). In experiment [18], the luciferase signal was 56 AU (inactive).

For `Fc1ccc([C@@H]2CCNC[C@H]2COc2ccc3c(c2)OCO3)cc1`, the fluorescence ratio was 1 (inactive) in experiment [2] and 0.99 (inactive) in experiment [5]. Further, the inhibition was -1.19% (inactive) in [3], -1.64% (inactive) in [4] and -2.44% (inactive) in experiment [14]. Besides, the nuclear beta-catenin stimulation in experiment [6] (at 10 µM) is 2.2% (inactive); in experiment [6] (stimulation, at 2 µM), 2.8%. The insulin secretion stimulation in experiment [7] is 11.8% (inactive). For the same molecule, the viability decrease in experiment [8] is -148% (inactive). The tube area decrease in experiment [9] is 46.2% (active). In experiment [10], the GLP1 secretion stimulation was 1.4% (inactive). Besides, the inhibition of viability in experiment [11] is 28.1% (inactive). The values for the viability decrease (inhibition) in experiment [12] and in [13] were 23% (inactive) and 19.7% (inactive), respectively. Moreover, the red/green cell ratio (normalised) in experiment [15] is 0.99 (inactive). Besides, the normalised cell number in experiment [15] (setting [21]) came to 0.48; in experiment [15] (setting [22]) it was 0.47. The z-score was -0.279 (inactive) and -0.953 (inactive) in [16] (setting [23]); -0.644 and -0.322 in [16] (setting [24]). Also, the remaining NAD in experiment [17] is 10 nM (inactive). In experiment [18], the luciferase signal was 168 AU (inactive).
